Source: PubChem (several laboratories)
RecA intein inh: inhibitors of M. tuberculosis RecA intein splicing. cell-free RecA intein splicing, fluorescence. 290,000 tested, 0.75% active. P9WHJ3. inhibition, % (test concentration not listed); in the data active means inhibition above about 30%
SARS 3CLpro inh: SARS-CoV 3CLpro protease inhibition. inhibition, % at 6 µM. recombinant SARS-CoV 3CLpro, quenched FRET peptide cleavage. P0C6X7. AID 1706. 290,000 tested, 0.14% active; in the data active means inhibition above about 12%
GDH-TPI counter: GDH-TPI coupled enzyme inhibition counter-screen; inhibition, % at 4.8 µM; 360,000 tested, 1.2% active; GDH-TPI coupled enzyme counterscreen, NADH absorbance
DUSP3 inh: blocks human VHR1 dual specificity phosphatase. recombinant VHR phosphatase, pNPP absorbance. inhibition, % at 13.3 µM. 290,000 tested, 0.52% active; in the data active means inhibition above about 50%
Target sequence (P51452 whole entry, looked up): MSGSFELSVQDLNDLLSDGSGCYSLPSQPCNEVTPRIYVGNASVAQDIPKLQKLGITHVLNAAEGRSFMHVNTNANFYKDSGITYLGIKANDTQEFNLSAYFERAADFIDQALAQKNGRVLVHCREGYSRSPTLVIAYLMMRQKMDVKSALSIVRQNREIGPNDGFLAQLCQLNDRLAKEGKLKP
FBA Mtb inh: inhibitors of M. tuberculosis fructose-bisphosphate aldolase; purified M. tuberculosis FBA, fluorescence read-out; inhibition, % at 1 µM; 360,000 tested, 2.3% active; AID 588726; in the data active means inhibition above about 27%
Target sequence (P9WQA3 whole entry, looked up): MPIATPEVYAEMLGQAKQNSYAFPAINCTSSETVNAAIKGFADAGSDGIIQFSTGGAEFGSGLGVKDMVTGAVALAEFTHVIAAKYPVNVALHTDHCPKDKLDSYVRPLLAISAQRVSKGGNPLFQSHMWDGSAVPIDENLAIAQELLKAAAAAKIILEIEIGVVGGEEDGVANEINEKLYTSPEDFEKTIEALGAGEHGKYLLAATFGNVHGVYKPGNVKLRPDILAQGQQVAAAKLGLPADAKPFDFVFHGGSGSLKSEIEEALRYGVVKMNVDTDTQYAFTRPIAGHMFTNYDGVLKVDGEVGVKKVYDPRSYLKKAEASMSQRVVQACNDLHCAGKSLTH
CCHF vOTU inh: blocks the CCHF virus ovarian tumor domain protease; 370,000 tested, 0.55% active; inhibition, % at 11.5 µM; CCHFV vOTU protease, Pep-AMC fluorescence
Large screens that a line does not name were inactive; ! = repeats disagree. Sampled rows, rich in hits. Any-hit rate of the full collection: about 4.7%. Unless noted, no stated cut-off is given here; in the data, active means inhibition above about 30%; inactive means the rest.

COc1cccc(-c2cc(=O)c3cc(NC(C)=O)ccc3[nH]2)c1	FBA Mtb inh 115.4
O=[N+]([O-])c1cccc(COc2ncnc3cc([N+](=O)[O-])ccc23)c1	GDH-TPI counter 35
CCCC(=O)OC[C@H]1CN(C2CCCC2)S(=O)(=O)c2c(Oc3ccc(F)cc3)cccc2O1	none (no result: RecA intein inh, SARS 3CLpro inh, GDH-TPI counter, DUSP3 inh, FBA Mtb inh)
Cn1cccc1C(=O)OCc1ccc(C(C)(C)C)cc1	none
C/C(=N\Nc1ccc(S(=O)(=O)N2CCOCC2)cc1[N+](=O)[O-])C(C)C	none
COc1ccc(C(=O)N2CCC(O)(c3ccc(Cl)cc3)CC2)cc1OC	none
N=c1c(C(=O)NCC2CCCO2)cc2c(=O)n3ccccc3nc2n1C1CCCC1 (stereo unspecified)	FBA Mtb inh active
CCCCCCC(=O)NC1CCCCN(C)C1=O (stereo unspecified)	none (no result: RecA intein inh, SARS 3CLpro inh, GDH-TPI counter, DUSP3 inh, FBA Mtb inh)
Cc1ccc(N=C2NC(=O)/C(=C/c3cccnc3)S2)c(C)c1	GDH-TPI counter 33
CN(C(=O)c1cccc(NC(=O)Cc2ccc(NC(=O)C3CCCN(C(=O)C4CC4)C3)cc2)c1)C1CCCCC1 (stereo unspecified)	none (no result: RecA intein inh, SARS 3CLpro inh, DUSP3 inh)
O=[N+]([O-])c1ccc2[nH]c(O)c(N=Nc3ccc(F)cc3)c2c1	none
CCCCC(=O)Nc1ccc(C(=O)NNC(=S)NC(=O)c2ccco2)cc1	GDH-TPI counter 43.9
Cc1ccc(/C=N\NC(=O)/C(=C\Nc2nccc(C)n2)NC(=O)c2ccccc2)cc1	GDH-TPI counter 94.9
COC(=O)c1cc2c(c3c4cc(C)ccc4n(S(=O)(=O)c4ccc(C)cc4)c13)C(=O)N(Cc1ccc(C(F)(F)F)cc1)C2	none (no result: RecA intein inh, SARS 3CLpro inh, GDH-TPI counter, DUSP3 inh, FBA Mtb inh)
CCC1CCCCN1CCCNC(=O)c1ccc(N2CCCC2=O)cc1 (stereo unspecified)	DUSP3 inh 56
COCCCn1c(-c2ccco2)nc2ccccc2c1=O	none
O=C(CSc1ccsc1[N+](=O)[O-])NCCc1ccccc1	FBA Mtb inh active
O=C(c1ccco1)N1CCN(C(=O)c2cc(=O)[nH]c3ccccc23)CC1	none (no result: RecA intein inh, SARS 3CLpro inh, DUSP3 inh)
Cc1cccc(C)c1NC(=O)C1(C)CSCC(=O)N1CCc1c[nH]c2ccccc12 (stereo unspecified)	none (no result: RecA intein inh, SARS 3CLpro inh, GDH-TPI counter, DUSP3 inh, FBA Mtb inh)
CSc1cccc(NC(=O)CSc2ncccc2C(=O)Oc2cccc([N+](=O)[O-])c2)c1	none
Cc1nc2ccccc2c2c1C(=O)N(c1cccc(C(=O)O)c1)C2=O	RecA intein inh 44.8
O=C(Nc1nnc(-c2ccc3c(c2)CCCC3)o1)C1COc2ccccc2O1 (stereo unspecified)	DUSP3 inh 50.3
Nc1cc(N)nc(SCc2ccccc2Cl)n1	none (no result: RecA intein inh, SARS 3CLpro inh, DUSP3 inh)
COc1ccc(-c2cc(=O)c3cc(OC)ccc3[nH]2)cc1	FBA Mtb inh 75.8 (no result: CCHF vOTU inh)
COc1cc(C2Nc3ccc4ccccc4c3C3=C2C(=O)CC(C)(C)C3)ccc1OC(C)C(=O)O (stereo unspecified)	FBA Mtb inh 183
Cc1ccc(S(=O)(=O)N[C@H](C(=O)Oc2ccc3c(C(F)(F)F)cc(=O)oc3c2)c2ccccc2)cc1	none (no result: CCHF vOTU inh)
O=C(CN1CCN(c2ccc(O)cc2)CC1)Nc1cc(S(=O)(=O)N2CCCCC2)ccc1Cl	DUSP3 inh 56
COc1cccc(C(NC(C)=O)c2nc(-c3ccc(OC)nc3)cs2)c1 (stereo unspecified)	none (no result: RecA intein inh, SARS 3CLpro inh, DUSP3 inh)
CCCCNC(=O)NC1CCN(CC(=O)Nc2ccc3c(c2)OCCO3)CC1	none (no result: RecA intein inh, SARS 3CLpro inh, GDH-TPI counter, DUSP3 inh, FBA Mtb inh)
O=C(/C=C/[C@H]1O[C@@H](n2ccc(=O)[nH]c2=O)[C@H](O)[C@@H]1O)NCC1CCCO1 (stereo partly specified)	none (no result: RecA intein inh, SARS 3CLpro inh, GDH-TPI counter, DUSP3 inh)
NC(=O)c1nsc(C(=O)N(c2ccccc2)C(C(=O)NCC2CCCO2)c2ccc(F)cc2)c1N (stereo unspecified)	none
CC(=O)N(CN1C(=O)c2ccccc2C1=O)c1ccccc1	none
Cc1csc(NC(=O)C2(C)CCN2C(=O)C(C)C)c1C#N (stereo unspecified)	none (no result: RecA intein inh, SARS 3CLpro inh, DUSP3 inh, CCHF vOTU inh)
Cc1ccc(C)c(NC(=O)c2cccc3c2-c2ccccc2C3=O)c1	none (no result: RecA intein inh, SARS 3CLpro inh, GDH-TPI counter, DUSP3 inh, FBA Mtb inh)
CCOC(=O)C1CCCN(C(=O)Cn2nc(C)n3c(cc4c(OC)cccc43)c2=O)C1 (stereo unspecified)	FBA Mtb inh 193
C#CCOc1c(/C=C\c2nc(O)c([N+](=O)[O-])c(=O)[nH]2)cc(Br)cc1OC	GDH-TPI counter 49.0
Cc1ccc(C(=O)c2ccccc2C(=O)Nc2ccccc2)cc1	none (no result: SARS 3CLpro inh, DUSP3 inh)
CCOC(=O)c1sc(NC(=O)CSc2ncn[nH]2)c(C#N)c1C	GDH-TPI counter 31.3
CC(C)C(=O)Nc1nc2cc3c(cc2s1)OCCO3	none
O=S(=O)(c1ccc2c(c1)CCN2)N1CCCC1	none (no result: RecA intein inh, SARS 3CLpro inh, DUSP3 inh)
CC(=C/c1ccccc1)/C=N/NC(=O)c1cnccn1	GDH-TPI counter 42.6
COc1cc(C(=O)NCC(=O)N/N=C/c2ccc(-c3cccc([N+](=O)[O-])c3)o2)cc(OC)c1OC	GDH-TPI counter 38
COc1ccc(CN(C(=O)CSc2nnc(-c3ccccc3C)o2)c2ccc(F)cc2)cc1	RecA intein inh 40, FBA Mtb inh active
COc1cccc2c1cc1c(=O)n(CC(=O)NCCCN3CCCCC3)nc(C)n12	FBA Mtb inh 116 (no result: CCHF vOTU inh)
O=C(Nc1ccc(F)cc1)c1nn(-c2ccccc2)c(=O)cc1Cl	RecA intein inh 31
COc1ccc(NC(=O)CN2CCN(c3ccccn3)CC2)cc1Cl	FBA Mtb inh active
COC(=O)Cc1cc(=O)n(-c2ccccc2)[nH]1	RecA intein inh 50
Cc1cc(C(=O)N/N=C/c2ccc(-c3cccc(Cl)c3Cl)o2)n[nH]1	DUSP3 inh 51
COc1ccc(NC(=O)N2CCN(S(=O)(=O)c3ccc(F)cc3)CC2)c(OC)c1	none
N=c1c2c(ncn1CCN1CCOCC1)Oc1ccc3ccccc3c1C2c1ccccc1 (stereo unspecified)	DUSP3 inh 55
Cc1ccc(C2(C)NC(=O)N(CC(=O)Nc3ccc(-c4nc5ccc(C)cc5s4)cc3)C2=O)cc1 (stereo unspecified)	none
COCc1c(C(=O)N/N=C/c2ccc(C)o2)nnn1-c1nonc1N	GDH-TPI counter 38
CCC1CCCCN1S(=O)(=O)c1ccc([N+](=O)[O-])cc1 (stereo unspecified)	DUSP3 inh 51
O=C(CS(=O)c1ccc(C(F)(F)F)cc1[N+](=O)[O-])Oc1ccc(Cl)cc1 (stereo unspecified)	DUSP3 inh 51
COc1ccc(C2(CO)OC(CO)C(O)C2O)cc1 (stereo unspecified)	none (no result: RecA intein inh, SARS 3CLpro inh, DUSP3 inh)
Cc1[nH]c2ccccc2c1/C=N/NC(=O)CNC(=O)c1ccc2c(c1)OCCO2	GDH-TPI counter 32
O=C(O)c1cccc(N/N=C(\N=Nc2ccccc2)c2ccccc2)c1	RecA intein inh 40.7 (no result: SARS 3CLpro inh, DUSP3 inh)
COc1cccc2sc(Nc3nnc(-c4ccccc4Cl)o3)nc12	none
Cc1cc(C)n2nc(SCc3ccccc3F)nc2n1	FBA Mtb inh active
CC(=O)Nc1cccc(S(N)(=O)=O)c1C	none
COc1ccc(-c2cn3cc(C)ccc3n2)cc1OC	FBA Mtb inh 160.8
Cc1ccc(N2C(=O)c3ccccc3C2=O)cc1	none
Cc1ccc(CSc2ccc(-c3ccco3)nn2)cc1	DUSP3 inh 53
O=C(O)COc1cccc(/C=C2/SC(=S)N(Cc3ccccc3)C2=O)c1	RecA intein inh 45
CCOc1cc(CN2CCc3c([nH]c4ccccc34)C2)ccc1OC	none
COC(=O)N(C)C[C@@H]1OCc2cn(nn2)CCCC(=O)N([C@@H](C)CO)C[C@H]1C	none (no result: RecA intein inh, SARS 3CLpro inh, DUSP3 inh)
